Source: PubChem
ALDH1A1 inh – inhibitors of human aldehyde dehydrogenase 1A1; P00352; Purified ALDH1A1, NADH fluorescence, propionaldehyde substrate; Potency, µM (top dose mostly 75.3 µM), without a hit: top-dose activity, negative = inhibition, actives largely listed as inhibitors; 7.3% of 220,000 active; AID 1030;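 further: potency means the concentration at half of the fitted maximal effect; plate controls were no enzyme wells and a reference inhibitor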
Target sequence (P00352 whole entry, looked up): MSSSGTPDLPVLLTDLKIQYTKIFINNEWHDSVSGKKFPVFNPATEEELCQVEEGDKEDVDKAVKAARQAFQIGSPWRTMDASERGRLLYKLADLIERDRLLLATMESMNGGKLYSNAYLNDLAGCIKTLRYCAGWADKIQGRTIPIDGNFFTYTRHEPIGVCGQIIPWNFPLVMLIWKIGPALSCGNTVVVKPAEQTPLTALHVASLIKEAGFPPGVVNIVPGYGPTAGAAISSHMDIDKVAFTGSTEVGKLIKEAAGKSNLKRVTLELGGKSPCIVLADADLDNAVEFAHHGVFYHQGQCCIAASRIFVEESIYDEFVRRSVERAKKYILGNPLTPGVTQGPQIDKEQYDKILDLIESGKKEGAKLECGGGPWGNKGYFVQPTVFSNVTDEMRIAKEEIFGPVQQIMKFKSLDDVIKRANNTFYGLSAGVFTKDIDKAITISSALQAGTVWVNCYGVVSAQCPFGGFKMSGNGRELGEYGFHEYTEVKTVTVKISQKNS
PNC assembly inh – blocks assembly of the perinucleolar compartment | activity change (PNC), negative = inhibition, % at 10 µM | PC3M PTB-GFP, PNC prevalence imaging, 16 h; active compounds read low | 3.1% of 140,000 active | AID 2417;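 active means readout at or below -70, meaning at least 70% loss of cells showing the perinucleolar compartment, a nuclear body marking cancer cells; inconclusive means readout between -30 and a set limit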;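 further: plate controls were DMSO wells for no effect and camptothecin positive control wells for full effect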
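Compounds are pinned in duplicate onto adhered PC3M cells stably expressing GFP-tagged PTB and incubated 16 h at 37 C. Cells are then fixed, nuclei stained with Hoechst, and PNC-positive cells counted.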
IMPase inh – IMPase inhibition in cells; AID 901; 120,000 tested, under 10 active; CHO-M1 cells, IP1 accumulation, HTRF TR-FRET ratio; P97697; inhibition (IP1 accumulation), % at 46.1 µM; active means well fitted curve in the direction sought with a large enough effect in the signal ratio, not every such curve was filed as active; inconclusive means small, poorly fitted or top-dose-only effect, or a change in a side signal; inactive means no such curve, though single readings can be large or run the other way; the % refers to the signal ratio;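 further: cells stimulated with carbachol in lithium chloride buffer; plate controls were DMSO basal wells for no effect and reference inhibitor wells for full effect; higher means more IMPase inhibition seen as more IP1 and lower FRET ratio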
Target sequence (P97697 whole entry, looked up): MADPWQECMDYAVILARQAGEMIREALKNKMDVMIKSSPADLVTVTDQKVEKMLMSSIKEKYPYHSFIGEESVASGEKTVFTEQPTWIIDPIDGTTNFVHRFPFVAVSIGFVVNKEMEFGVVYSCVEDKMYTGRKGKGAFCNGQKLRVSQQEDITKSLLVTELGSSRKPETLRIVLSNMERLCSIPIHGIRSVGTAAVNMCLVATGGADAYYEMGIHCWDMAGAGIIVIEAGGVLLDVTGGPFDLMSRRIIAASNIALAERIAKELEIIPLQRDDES
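CHO-M1 cells (CHO stably expressing M1 receptor), compound up to 46 uM final, stimulated with carbachol (50 uM as added) in buffer with 50mM LiCl, pH 7.4, 30 min at 37C. Cytosolic IP1 read by TR-FRET; AC50 from Hill fits.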
IMPase Li inh – cell-permeable IMPase inhibitors with lithium potentiation. CHO-M1 cells, IP1 TR-FRET (IP-One), carbachol + lithium. AID 1457. 0.35% of 210,000 active. Potency, µM (top dose mostly 59.4 µM), for inactives: top-dose activity, negative = IMPase inhibition, actives largely listed as inhibitors; active means well fitted inhibition curve with a large enough effect; inconclusive means small, poorly fitted or top-dose-only effect; inactive means no such curve, though single readings can be large or run the other way;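 further: IP1 builds up when IMPase is blocked and the TR-FRET signal falls; potency means the concentration at half of the fitted maximal effect; plate controls were basal vehicle for no effect and high inhibitor control for full effect; nearly all actives have a fitted effect of over 50% in size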
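CHO-M1, 2000 cells/well, 16–30 h culture; cpd + low Li+, 30 min 37C; lysis with d2-IP1/Eu-anti-IP1 Ab, 10 min RT; TR-FRET 665/620 ratio and 620 channel; AC50 via Hill.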
HPGD block – blocks human HPGD enzyme activity. P15428. purified HPGD, NADH fluorescence kinetic, PGE2 substrate. Potency, µM, for inactives: at the highest dose activity change, negative = inhibition, hits mostly inhibitors. 4.3% of 150,000 active. AID 894; further: potency means the concentration at half of the fitted maximal effect
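20 nM HPGD preincubated 15 min at room temperature with compound in 50 mM Tris-HCl pH 8, 0.01% Tween 20. Started with 1 mM NAD+ and 30 uM prostaglandin E2; NADH fluorescence (360/450 nm) read 5 times over 30-s intervals, last minus first.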
Starred values were filed as active, the others as inactive; ? = inconclusive; . = no result shown; [ ] = dose if it differs, or a comment. Sampled rows, rich in hits. Any-hit rate of the full collection: about 11%. Unless noted, the call rests on the fitted dose curve; in most records, active means well fitted inhibition curve with a large enough effect (not every such curve was filed as active); inconclusive means small, poorly fitted or top-dose-only effect, or another doubt; inactive means no such curve, though single readings can be large or run the other way. Unless noted, on the % scale 0 is the no-effect control and ±100 the full control effect.

SMILES | ALDH1A1 inh | PNC assembly inh | IMPase inh | IMPase Li inh | HPGD block
O=c1[nH]c2ccc(Cl)cc2c(O)c1-c1ccccc1 | 5.5% | ? | -19.0 | -7.6%[38.3 µM] | -8.7%
CCC(C(=O)N1CCN(c2ccccc2OC)CC1)c1ccccc1 (configuration not stated) | 39.8µM* | 19.3 | . | 12.6% | -7.8%
O=C1C[C@@H](O)[C@@H](O)[C@H]2[C@@H]3C(=O)N(C[C@@H]4CCCO4)C(=O)[C@@H]3CC[C@H]12 | -1.3%[13.5 µM] | . | . | . | .
NC(=O)CSc1nc2ccccc2c(=O)n1Cc1ccco1 | ? | -17.3 | -3.4 | 1.8% | -7.4%
O=C(Nc1ccncc1)c1ccc2c(c1)C(=O)N(C1CCCCC1)C2=O | 7.08µM* | 22.6 | 8.5 | 13.8%[38.3 µM] | -11.1%
S=c1[nH]nc(CSc2nc3ccccc3s2)n1C1CCCCC1 | 3.16µM* | 20.6 | 4.9 | 10.2%[38.3 µM] | 7.08µM*
COCCOC(=O)c1c(C)n(C)c2ccc(OC(=O)c3ccco3)cc12 | -1.6% | -8.8 | -11.1 | 5.1%[38.3 µM] | -6.3%
Cc1cc(C(=O)N[C@H](c2ccccc2)[C@@]2(C)C[C@@H]2[C@@H](C)C(=O)Nc2ccc3ccccc3c2)n(C)n1 | 15.8µM* | 48.9 | . | 16.3% | -7.7%
NC(=O)c1nc(-c2cccs2)nc2c1[nH]c(=O)n2-c1ccc(F)cc1 | 3.7% | . | . | ? | .
COc1cc(/C=C(\NC(=O)c2ccccc2)C(=O)NCCO)c([N+](=O)[O-])cc1OC | -0.7% | -93.1* | . | -10.4% | -5.0%
CCOc1ccc(-c2ccc(SCC(=O)N3CCN(c4ccccc4)CC3)nn2)cc1 | 17.8µM* | 49.9 | -7.7 | 0.5% | -3.7%
CN(C)c1nc(-c2ccc3c(c2)OCO3)nc2ccccc12 | -5.4% | . | . | 13.2% | .
CCN=c1scc(-c2ccccc2)n1/N=C/c1ccccn1 | ? | -125.2* | . | -4.6% | -12.0%
O=C(CSc1nc2ccsc2c(=O)n1Cc1ccc(C(=O)O)cc1)NCc1ccco1 | 5.7% | -113.4* | . | -2.3% | 20µM*
O=c1c(-c2ccc(F)cc2)[n+]([O-])c2ccccc2n1OCc1ccccn1 | 1.5% | . | . | -2.5% | .
COCC(=O)Nc1cc(Cl)c(OC)cc1OC | ? | 12.1 | . | -3.7% | -15.5%
CC(=O)c1c(N2CCOCC2)nc(=S)n(-c2ccc([N+](=O)[O-])cc2)c1C | ? | -113.4* | -10.6 | 10.9%[38.3 µM] | -14.5%
Oc1ccccc1C(Sc1nc2ccccc2s1)Sc1nc2ccccc2s1 | 0.708µM* | . | . | -6.5% | 3.98µM*
O=C(O)CSc1n[nH]c(=O)[nH]c1=O | -2.4%[13.5 µM] | . | . | 8.6% | -4.0%
CC(=O)Nc1ccc(S(=O)(=O)NCc2ccc3c(c2)cc(C)n3C)cc1 | ? | 1.9 | 3.5 | 0.1%[38.3 µM] | -4.8%
O=C(COC(=O)c1cnccn1)c1ccc2c(c1)CCCC2 | 28.2µM* | -1.6 | 5.3 | -13.7%[38.3 µM] | -12.0%
CC/C=C\CC[C@H](O)C1=CCCCC1=O | 9.7%[13.5 µM] | . | . | . | .
O=C(/C=C/c1ccccc1)c1ccc(NC2=NCCCS2)cc1 | -7.2% | ? | . | 7.1% | 14.1µM*
CCOc1cccc(/C(O)=C2/C(=O)C(=O)N(Cc3ccco3)C2c2ccncc2)c1 (configuration not stated) | -13.1% | 26.0 | -2.4 | -28.7%[38.3 µM] | -12.9%
C/C(=N\NC(=O)c1ccc(NS(=O)(=O)c2cccs2)cc1)c1cccs1 | 4.3% | . | . | 6.5% | .
SMILES | ALDH1A1 inh | PNC assembly inh | IMPase inh | IMPase Li inh | HPGD block
O=c1c2ccccc2nnn1Cc1nnc(-c2ccccc2Br)o1 | ? | ? | 8.2 | -4.4%[38.3 µM] | 28.2µM*
CN(C)c1ccc(/C=N/c2cc(-c3ccccc3)nn2-c2ccccc2)cc1 | 7.94µM* | -1.0 | 0.8 | 6.4%[38.3 µM] | -19.9%
Cc1cccc(NC(=O)NCc2ccc3c(c2)cc(C)n3C)c1 | -8.6% | -108.4* | ? | ? | -17.1%
CC1CCN(CCC(=O)N/N=C/c2ccc([N+](=O)[O-])cc2)CC1 | -2.6% | . | . | 7.4% | .
CC(C)NC(=O)N1CCCC2(CCN(C(=O)c3ccco3)CC2)C1 | -2.6% | . | . | -9.3% | -4.8%
CC(O)CNCc1ccc(-c2ccccc2)cc1 (configuration not stated) | 18.5% | 44.9 | ? | 6.5%[38.3 µM] | -6.5%
COc1ccc(-n2nc(C(=O)NCC(=O)NCC3CCCO3)c3ccccc3c2=O)c(OC)c1 (configuration not stated) | 12.6µM* | ? | -0.4 | . | .
N#Cc1c(NC(=O)CSc2ncn[nH]2)sc2c1CCCC2 | -15.0% | 13.6 | -2.5 | 30.2%[38.3 µM] | -18.3%
CCn1c2ccccc2c2nnc(SCC(=O)N3CC(C)OC(C)C3)nc21 (configuration not stated) | 20µM* | 28.0 | -5.3 | 51.8%[38.3 µM] | 14.1µM*
Cc1coc(C)c1C(=O)CC1(O)C(=O)N(Cc2ccccc2)c2ccccc21 (configuration not stated) | 4.47µM* | ? | 21.1 | 9.0%[38.3 µM] | -27.0%
c1cn2cc(-c3ccc4c(c3)OCO4)nc2s1 | 8.91µM* | 28.8 | 2.4 | -2.6%[38.3 µM] | 31.6µM*
CCC(=O)N1CCN(c2ccc(NC(=O)c3ccc([N+](=O)[O-])o3)cc2Cl)CC1 | 14.1µM* | . | . | 29.3% | .
COc1ccccc1OCC(=O)Nc1ccc(S(=O)(=O)N2CCCCCC2)cc1 | -57.8% | 44.0 | 0.4 | 3.0%[38.3 µM] | ?
Cc1cc(CNC(=S)Nc2cccc(Cl)c2Cl)nn1C | 3.8% | . | . | 2.2% | .
CC(C)(C)OC(=O)NCc1nc(N)n[nH]1 | 16.9% | -100.0* | -6.0 | 0.9% | -11.7%
CCNC(=O)c1ccccc1-c1nc(-c2ccccc2Cl)no1 | -5.0% | 6.8 | 1.1 | 7.1%[38.3 µM] | ?
CCOC(=O)c1ccc(N2C(=O)CC(C(=O)OC)=C2C)cc1 | -20.1% | ? | 0.6 | 18.6%[38.3 µM] | -16.5%
CCOc1cc(/C=C2\C(=O)N(c3cccc(C(F)(F)F)c3)C(=O)c3ccccc32)ccc1O | ? | -3.8 | . | 8.0% | ?
Cc1c(C(=O)N/N=C/C(C)C)[nH]c2ccc([N+](=O)[O-])cc12 | 14.1µM* | 39.2 | -3.7 | -2.1% | -10.9%
CCCOC(=O)c1ccc(NC(=O)/C=C/c2cccs2)cc1 | -14.7% | 51.7 | . | -5.7% | ?
CCC1(C)CC2(CCCN(CCC(=O)c3ccccc3)C2)CCO1 (configuration not stated) | 0.708µM* | . | . | 14.9% | .
O=C1[C@H]2[C@H](ON3CCCC[C@H]23)C(=O)N1c1cccc(C(F)(F)F)c1 | -3.6% | . | . | -6.1% | .
CC(=O)c1cccc(-n2nnnc2SCC(=O)N2CCCC2)c1 | -2.9% | -27.7 | 5.9 | -6.4%[38.3 µM] | -15.4%
O=C(c1sc2ccccc2c1Cl)N1CCN(c2ncccn2)CC1 | 12.6µM* | 15.6 | . | -1.4% | -10.9%
Cc1ccc(Cl)cc1NC(=O)CSC(N)=O | 1.58µM* | ? | -3.1 | 52.3%[38.3 µM] | -6.8%
